Screening data (PubChem)
VP16 counter: Gal4-VP16 reporter inhibition counter-screen; Drosophila S2 Gal4-VP16 UAS-luciferase, luminescence, 20 h; Potency, µM (highest dose often 53.6 µM), most hits filed as inhibitors; 310,000 tested, 3.5% active; AID 2546;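 further: Gal4-VP16 expression switched on by copper sulfate through the metallothionein promoter; nearly all actives have a fitted effect of over 50% in size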
RORgamma inh: blocks mouse ROR gamma transcriptional activity; P51450; Drosophila S2 Gal4-RORgamma UAS-luciferase reporter, 20 h; Potency, µM (series often up to 53.6 µM), hits mostly inhibitors; 310,000 tested, 5.4% active; AID 2551; further: nearly all actives have a fitted effect of over 60% in size
Target sequence (P51450 whole entry, looked up, the tested form may be a part): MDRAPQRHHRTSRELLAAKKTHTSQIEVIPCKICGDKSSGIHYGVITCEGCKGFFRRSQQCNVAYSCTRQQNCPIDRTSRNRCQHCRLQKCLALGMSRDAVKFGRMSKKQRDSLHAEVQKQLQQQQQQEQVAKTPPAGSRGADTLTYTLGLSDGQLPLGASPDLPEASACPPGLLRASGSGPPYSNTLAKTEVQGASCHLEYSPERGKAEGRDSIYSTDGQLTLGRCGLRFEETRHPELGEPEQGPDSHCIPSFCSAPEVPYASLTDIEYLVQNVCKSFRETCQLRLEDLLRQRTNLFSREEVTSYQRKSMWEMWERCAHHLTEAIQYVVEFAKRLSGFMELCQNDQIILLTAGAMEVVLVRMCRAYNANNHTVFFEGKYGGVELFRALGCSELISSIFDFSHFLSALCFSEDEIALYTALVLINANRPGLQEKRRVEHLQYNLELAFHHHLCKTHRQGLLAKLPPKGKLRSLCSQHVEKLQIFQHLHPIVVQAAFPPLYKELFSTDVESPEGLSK
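Compounds are pin-transferred onto Drosophila Schneider cells expressing a copper-inducible Gal4–ROR gamma transactivation domain fusion. After 1 hr, copper sulfate is added to 700 uM final; luciferase is read 20 hr later.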
TDP1 cell CPT: growth inhibition of DT40 Tdp1-/-;hTDP1 cells with camptothecin (screen for TDP1 inhibitors). Potency, µM (series often up to 46.2 µM), hits mostly inhibitors. AID 686979. 420,000 tested, 12% active. chicken DT40 Tdp1-/-;hTDP1 cells + 20 nM CPT, ATP luminescence, 48 h; further: nearly all actives have a fitted effect of over 55% in size
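Chicken DT40 Tdp1-/- cells stably complemented with human TDP1 were seeded at 400 cells/well in medium containing 20 nM camptothecin, exposed to pin-transferred compounds, and grown at 37 °C for at least 48 hr. Viability was read as ATP luminescence.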
TDP1 inh: blocks human tyrosyl-DNA phosphodiesterase 1 | Q9NUW8 | recombinant TDP1, AlphaScreen DNA substrate cleavage | Potency, µM (doses to about 130 µM), usual class: inhibitors | 350,000 tested, 0.28% active; further: nearly all actives have a fitted effect of over 40% in size
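Steps: enzyme plus compound, 15 min RT; add biotin/phosphotyrosine-FITC oligonucleotide (15 nM final), react 5 min; add donor/acceptor beads (10 ug/ml final), 10 min; read AlphaScreen. Tdp1 at 1 nM final.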
DT40 TDP1 no CPT: qHTS for Inhibitors of human tyrosyl-DNA phosphodiesterase 1 (TDP1): qHTS in cells in absence of CPT | 420,000 tested, 15% active | DT40 Tdp1-/- hTDP1 cells, no CPT, ATP luminescence, 48 h | Potency, µM (highest dose often 46.2 µM), most hits filed as inhibitors | AID 686978, 2013; further: nearly all actives have a fitted effect of over 55% in size
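Stably hTDP1-transfected Tdp1-null chicken DT40 cells were treated with library compounds minus camptothecin and grown for at least 48 hr at 37 °C, after which cellular ATP was quantified by luminescence.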
Each line names hits and unclear results; the compound was inactive in the other large screens. This is a sample that favours compounds with a hit; in the whole collection about 19% have one here. The call rests on the fitted dose curve; in most records, active means well fitted curve in the direction sought with a large enough effect; inconclusive means small, poorly fitted or top-dose-only effect, or another doubt; inactive means no such curve, though single readings can be large; an effect the other way counts as inactive or inconclusive.

COc1ccc2[nH]cc(CCNc3cc(-c4ccccc4C(F)(F)F)ncn3)c2c1	TDP1 cell CPT inconclusive, DT40 TDP1 no CPT inconclusive
COc1cccc(C(=O)Cn2c(N3CCCCC3)nc3c2c(=O)n(C)c(=O)n3C)c1	TDP1 cell CPT inconclusive, DT40 TDP1 no CPT 18µM
CCOC(=O)c1sc(NC(=O)C2C3C=CC(C3)C2C(=O)O)nc1C (configuration not stated)	TDP1 inh 79µM
CCC(C)[C@H](NC(=O)Nc1ccc(C)cc1C)C(=O)O (some centres not stated)	TDP1 cell CPT 12µM (no result: TDP1 inh)
CCCOc1cccc(C2c3c(oc4cc(C)c(C)cc4c3=O)C(=O)N2CCCN2CCOCC2)c1 (configuration not stated)	TDP1 cell CPT inconclusive, DT40 TDP1 no CPT inconclusive (no result: VP16 counter, RORgamma inh)
COc1cc2c(cc1OC)C(C(=O)NCC1COc3ccccc3O1)C(c1cccnc1)N(C)C2=O (configuration not stated)	none
NS(=O)(=O)c1ccc(CCNC(=O)Cc2ccccc2[N+](=O)[O-])cc1	none
CCc1nc2ccc(C(=O)Nc3ccc(OC)c(OC)c3)cn2c1N(C)C(=O)Cc1ccccc1	none (no result: VP16 counter, RORgamma inh, TDP1 inh)
CCN(CC)S(=O)(=O)c1ccc(C(C)NCC(=O)Nc2ccccc2C(=O)NC2CC2)cc1 (configuration not stated)	TDP1 cell CPT inconclusive, DT40 TDP1 no CPT inconclusive (no result: VP16 counter, RORgamma inh)
COC(=O)[C@@]12C[C@@H](CC(=O)NCc3ccc(OC)c(OC)c3)C(=O)N(CCc3ccc(OC)c(OC)c3)C1=CCC(C)(C)C2	TDP1 cell CPT 16µM, DT40 TDP1 no CPT 15µM (no result: VP16 counter, RORgamma inh, TDP1 inh)
CCOC(=O)c1cc(CC)sc1NC(=O)CSc1nc2ccccc2c(=O)n1Cc1ccco1	TDP1 cell CPT inconclusive, DT40 TDP1 no CPT inconclusive
O=C(Cn1ccc([N+](=O)[O-])n1)NCc1cccnc1	none
CN(C(=O)c1ccoc1)c1ccc2ccccc2c1	TDP1 cell CPT 13µM, DT40 TDP1 no CPT inconclusive
CCC1CCCCN1S(=O)(=O)c1ccc(C(=O)Nc2nnc(C3CC3)o2)cc1 (configuration not stated)	VP16 counter 0.316µM, RORgamma inh 0.316µM, TDP1 cell CPT inconclusive, DT40 TDP1 no CPT inconclusive
COc1cc(OC)c2ccc(=O)oc2c1C(CC(=O)N1CCOCC1)c1ccc2c(c1)OCO2 (configuration not stated)	none
COc1ccc(CN2C(=O)c3ccccc3C2=O)cc1	VP16 counter inconclusive (no result: TDP1 inh)
CCC1CCCCN1c1nc(-c2cccc(OC)c2O)nc2ccccc12 (configuration not stated)	TDP1 cell CPT inconclusive, DT40 TDP1 no CPT inconclusive
Cc1c(Cl)cccc1NC(=O)Cn1nnc2sc3c(c2c1=O)CCCC3	none (no result: VP16 counter, RORgamma inh)
COC(=O)Nc1nc(-c2ccccc2)c(C(=O)c2ccccc2)s1	TDP1 cell CPT 0.82µM, DT40 TDP1 no CPT 0.65µM
CCOC(=O)C(NC(=O)CC(C)C)(Nc1sc(C)c(CC)c1C#N)C(F)(F)F (configuration not stated)	TDP1 cell CPT inconclusive, DT40 TDP1 no CPT inconclusive
COc1ccc(NC(=O)c2cc(-c3ccncc3)nc3ccccc23)c(OC)c1	TDP1 cell CPT inconclusive, DT40 TDP1 no CPT inconclusive (no result: VP16 counter, RORgamma inh)
O=C(NNc1ncccc1Cl)c1c(Cl)cccc1Cl	VP16 counter 14µM, RORgamma inh 4µM, TDP1 cell CPT inconclusive, DT40 TDP1 no CPT inconclusive
O=C(Nc1ccc(S(=O)(=O)N2CCOCC2)cc1)c1cccc([N+](=O)[O-])c1	RORgamma inh inconclusive, TDP1 cell CPT inconclusive (no result: TDP1 inh)
CCCc1nnc(NC(=O)CCC(=O)N2CCN(Cc3ccc(C)cc3C)CC2)s1	RORgamma inh inconclusive, DT40 TDP1 no CPT 8.2µM
O=C(NCCN1CCCC1)c1ccc(Cn2c(=S)[nH]c3cc4c(cc3c2=O)OCO4)cc1	DT40 TDP1 no CPT 23µM
NC(=NCc1ccccc1)NN=Cc1ccnc2ccccc12	TDP1 cell CPT 20.6µM, DT40 TDP1 no CPT inconclusive (no result: VP16 counter, RORgamma inh, TDP1 inh)
Cc1c(C(=O)N2CCN(c3ccccc3F)CC2)oc2c1C(=O)CC(C)(C)C2	TDP1 cell CPT inconclusive
Cc1ccc(OCc2cc(C(=O)N(C)Cc3cc(C4CC4)n[nH]3)no2)cc1C	TDP1 cell CPT inconclusive, DT40 TDP1 no CPT 23µM
Cc1c(C)n(C)c2ccc(C(=O)Nc3cccc4ccccc34)cc12	TDP1 cell CPT 26µM, DT40 TDP1 no CPT inconclusive
COc1ccc(-c2cnnc(N/N=C/c3ccc(C)o3)n2)cc1	RORgamma inh 5µM, TDP1 cell CPT inconclusive, DT40 TDP1 no CPT 18µM
CCc1ccccc1N1CCN(S(=O)(=O)c2ccc(F)c(C)c2)CC1	TDP1 cell CPT inconclusive, DT40 TDP1 no CPT 21µM
COc1cccc(NC(=O)NCCC2=CCCCC2)c1	DT40 TDP1 no CPT inconclusive
C#CCN(C(=O)c1cc(COc2ccc(C)c(C)c2)on1)C1CCCCC1	VP16 counter inconclusive, RORgamma inh inconclusive, TDP1 cell CPT inconclusive, DT40 TDP1 no CPT 23µM
O=c1cc(NCc2ccc3c(c2)OCO3)[nH]c(=O)n1-c1ccc(Cl)cc1	VP16 counter inconclusive
CCn1ncc(Br)c1C(=O)Nc1nccs1	VP16 counter inconclusive, RORgamma inh 13µM
Cc1ccc(S(=O)(=O)N(Cc2cc3ccccc3[nH]c2=O)c2cccc(C)c2)cc1	TDP1 cell CPT 10.3µM, DT40 TDP1 no CPT 7.31µM
CC(=O)Nc1ccc(S(=O)(=O)N[C@@H](C)C(=O)OCC(=O)c2ccc[nH]2)cc1	none (no result: VP16 counter, RORgamma inh)
O=C(Cc1ccc(S(=O)(=O)N2CCOCC2)s1)NNC(=O)c1ccccc1Cl	none (no result: VP16 counter, RORgamma inh)
Nc1ccc(Cl)cc1[N+](=O)[O-]	none (no result: TDP1 cell CPT, DT40 TDP1 no CPT)
Cc1ccc(C)c(NS(=O)(=O)c2csc(C(N)=O)c2)c1	RORgamma inh inconclusive (no result: TDP1 inh)
CCCN(CCC)C(=O)C1CCN(c2ncnc3c2nc2n3CCCCC2)CC1	TDP1 cell CPT inconclusive (no result: VP16 counter, RORgamma inh)
CCOC(=O)C1=C(C)N=c2s/c(=C\c3ccc(OCC(=O)O)cc3)c(=O)n2C1c1ccccc1 (configuration not stated)	none (no result: TDP1 inh)
COc1cc(OC)c(C2=NOC(C(=O)N3CCCc4ccccc43)C2)cc1Cl (configuration not stated)	VP16 counter 4.5µM, RORgamma inh 5.6µM, TDP1 cell CPT 13µM, DT40 TDP1 no CPT inconclusive
